HTR5A ag ctr – HTR5A agonism, opioid heterodimer counter-screen; P47898; HTR5A agonist assay, luminescence, cell-based; activation, % at 9.3 µM; actives 0.61% (n = 340,000); in the data active means activation mostly above about 9.5%, no sharp cut-off; inactive means mostly below about 7.6%;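 further: 0% = cells with vehicle only and 100% = reference agonist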
Target sequence (P47898 whole entry, looked up): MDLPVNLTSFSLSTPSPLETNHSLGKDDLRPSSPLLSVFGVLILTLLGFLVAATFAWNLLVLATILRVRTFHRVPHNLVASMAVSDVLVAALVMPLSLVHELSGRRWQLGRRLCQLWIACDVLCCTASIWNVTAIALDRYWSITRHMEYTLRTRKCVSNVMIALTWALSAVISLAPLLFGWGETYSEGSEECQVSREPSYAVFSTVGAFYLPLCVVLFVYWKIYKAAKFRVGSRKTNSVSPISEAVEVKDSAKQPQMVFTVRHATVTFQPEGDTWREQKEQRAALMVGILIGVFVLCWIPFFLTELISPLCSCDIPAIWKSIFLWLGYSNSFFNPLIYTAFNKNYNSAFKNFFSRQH
MOR-DOR ag – OPRM1-OPRD1 heterodimerization agonism; actives 0.3% (n = 340,000); AID 504326; activation, % at 9.3 µM; P35372+P41143; cells, luminescence; in the data active means activation above about 18%;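 further: 0% = vehicle-treated cells and 100% = reference agonist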
OPRM1-OPRD1 inv – inverse agonist of human OPRM1-OPRD1 heterodimerization | P35372+P41143 | cell-based MOR-DOR heterodimer luminescence, inverse agonism | inhibition, % at 9.3 µM | actives 0.21% (n = 340,000); in the data active means inhibition above about 22%, passing the limit was not always enough;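 further: 0% = cells with DMSO and 100% = wells without cells with DMSO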
HTR5A inv ctr – inverse agonist of human HTR5A in OPRM1-OPRD1 counter-screen; P47898; HTR5A cell line, luminescence, inverse agonism; inhibition, % at 9.3 µM; actives 0.083% (n = 340,000); in the data active means inhibition mostly above about 23%, no sharp cut-off; inactive means mostly below about 18%;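 further: 0% = cells with DMSO and 100% = no-cell wells with DMSO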
MsrA inhibitor – inhibitors of bovine MsrA; purified bovine MsrA, absorbance read-out; inhibition, % at 15.5 µM; actives 0.75% (n = 360,000); AID 651718; in the data active means inhibition above about 4.5%;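 further: 0% = vehicle wells with enzyme and 100% = reference inhibitor wells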
bovine MsrA act – activates bovine MsrA enzyme. purified bovine MsrA, absorbance read-out. activation, % at 10.6 µM. AID 602163. actives 0.3% (n = 360,000); in the data active means activation above about 7.5%;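 further: 0% = vehicle and 100% = reference activator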
* = called active by the depositor; x = not tested or not shown. In the library only some 1.9% were active in any assay of this set; here they are far more common.

SMILES | HTR5A ag ctr | MOR-DOR ag | OPRM1-OPRD1 inv | HTR5A inv ctr | MsrA inhibitor | bovine MsrA act
CN(Cc1ccccc1)c1nccn2ccnc12 | x | x | x | x | 1 | -7
CCC(=O)Nc1nc2ccccc2n1Cc1ccc(Cl)cc1 | 14* | 0 | 2 | -38 | 0 | -3
O=C(CSc1ccc(-c2nc3ccccc3[nH]2)cn1)Nc1ccc(S(=O)(=O)N2CCCC2)cc1 | 3 | 3 | -18 | 9 | 3 | -4
Cc1ccc2nc(SCC(=O)Nc3cccc(F)c3)nc(=O)n2c1 | -1 | -2 | 13 | 3 | 5.1* | -4
C=C1[C@@H](CCO)N(S(=O)C(C)(C)C)C[C@@H]1C (stereo not given in full) | x | x | x | x | 0 | x
CCOc1ccc(CC(=O)Nc2sc(Cc3ccccc3)cc2C(N)=O)cc1OCC | 9.6* | 2 | -14 | -49 | 0 | -13
O=C1CCC[C@@H]2C[C@@]3(C[C@@H]4CCN1[C@H]24)Nc1cc(Cl)ccc1NC3=NC1CCCCC1 | 4 | 0 | -3 | -17 | 1 | -2
CC1CCN(C(=O)COC(=O)c2cc([N+](=O)[O-])ccc2N2CCOCC2)CC1 | 12* | 0 | 2 | -33 | 1 | -4
CC(=O)Nc1ccc(NC(=O)COC(=O)c2ccc([N+](=O)[O-])o2)cc1 | 13* | 9 | -47 | -48 | 0 | 1
CCCC(=O)OC[C@H]1CN(C2CCCC2)S(=O)(=O)c2c(F)cccc2O1 | x | x | x | x | -1 | x
O=S(=O)(NCCO)c1ccc2c(c1)Cc1cc(S(=O)(=O)NCCO)ccc1-2 | 0 | 0 | 2 | 1 | 1 | -3
CCCCn1c(C)cc(/C=C(\C#N)C(=O)O)c1C | -5 | 0 | 3 | 9 | 4 | -8
CC(=O)N1CCN(CCS(=O)(=O)c2cc(Cl)ccc2Cl)CC1 | -3 | 12 | -60 | 11 | -1 | -2
CCN(c1ccccc1)S(=O)(=O)c1ccc2c(c1)CCCN2C(C)=O | 11* | -1 | 6 | 15 | 0 | -3
C[C@H](O)[C@@H]1C(=O)N2CCc3c([nH]c4c(-c5ccc6c(c5)OCO6)cccc34)[C@@H]2C[C@@H]1N(C)C(=O)NC1CCCCC1 | x | x | x | x | 1 | x
COC(=O)C1=C(C)N(Cc2ccccc2C(F)(F)F)C(=NCc2ccc(OC)cc2)NC1c1ccc(Cl)cc1 (stereo not given) | x | x | x | x | -1 | x
Cc1cccc(N(C)C(=O)CN(C)S(=O)(=O)c2ccc3c(c2)c(=O)n(C)c(=O)n3C)c1 | 12* | -2 | 12 | -4 | 1 | -2
Nc1nc2cc3c(cc2cc1C(=O)NCCc1c[nH]c2ccccc12)OCO3 | x | x | x | x | 1 | x
CC(C)NC(=O)c1ccc(-n2nc(C(F)(F)F)c3c2CCCC3)cc1 | 13* | -2 | 8 | -49 | 0 | -4
COC(=O)c1cc2c(c3c4cc(C)ccc4n(S(=O)(=O)c4cccc(C)c4)c13)C(=O)N(C)C2 | x | x | x | x | 0 | x
O=C(NCc1ccccc1)[C@@H]1CCCN1C(=O)[C@H]1CCCN1C(=O)c1c(F)cccc1F | x | x | x | x | 1 | x
Cc1ccc(NC(=S)NCCCN2CCOCC2)cc1C | 6 | -3 | 16 | 0 | -1 | -3
Cc1cc2nc3c(nc2cc1C)C(O)=C3O | 5 | 1 | -7 | 11 | 2 | -12
COc1ccc(NS(=O)(=O)c2cccc(C(=O)NN=Cc3ccc(OC)cc3OC)c2)cc1 | 1 | 1 | -3 | -5 | 2 | 0
O=C(/C=C/c1ccc2c(c1)OCO2)Nc1nc(-c2ccccc2)cs1 | 0 | 2 | -12 | -26 | 4.8* | -3
SMILES | HTR5A ag ctr | MOR-DOR ag | OPRM1-OPRD1 inv | HTR5A inv ctr | MsrA inhibitor | bovine MsrA act
CC(=O)c1ccc(OCCCOc2cccc3cccnc23)cc1 | 1 | -2 | 11 | -4 | 0 | -3
CC1=C(C(=O)N2CCCCCC2)CC(CC(=O)NC2CCCC2)C(=O)N1Cc1ccc(F)cc1 (stereo not given) | x | x | x | x | -1 | -4
COc1cccc(C(=O)Nc2ccc(NC(=O)c3cc4ccccc4o3)c(OC)c2)c1 | 13* | 7 | -36 | -50 | 0 | -1
CCc1c(-c2ccccc2)ncn1CCc1ccccc1OC | x | x | x | x | 0 | x
CCN(CC)CCN(C(=O)/C=C/c1cccs1)c1nc2ccc(C)cc2s1 | 13* | 4 | -20 | -17 | 2 | -8
O=S(=O)(Nc1cccc(-c2ccc(N3CCCCCC3)nn2)c1)c1ccc(C(F)(F)F)cc1 | 11* | 1 | -7 | 13 | 0 | -1
O=C(NCc1ccc(F)cc1)C1CCC(CNS(=O)(=O)c2cccs2)CC1 (stereo not given) | 14* | 4 | -26 | -23 | 0 | -11
CC(C)(C)S(=O)N1C[C@H]2CC(=O)C=C2[C@@H]1CCO (stereo not given in full) | x | x | x | x | 1 | x
CC(C)c1ccc(-c2nnn(CCC#N)n2)cc1 | 0 | -3 | 16 | -1 | 0 | -3
CCCCSCCCNC(=O)C1CCC(CNS(=O)(=O)c2ccccc2)CC1 (stereo not given) | 12* | 2 | -11 | -49 | -1 | 3
CCCCOc1ccc(CSCCNC(=S)Nc2ccccc2)cc1 | 14* | 2 | -12 | -13 | -1 | -4
CCCCN1CC(COCc2ccccc2)Oc2cccc(Sc3ccc(OC)c(OC)c3)c2S1(=O)=O (stereo not given) | x | x | x | x | 2 | x
COc1ccc(C)cc1NC(=O)CSc1nnc(-c2cc3cccc(OC)c3o2)n1N | 13* | -2 | 9 | 3 | 1 | -2
Cn1cc(/C=N/NC(=O)c2ccccc2O)c2ccccc21 | 10* | -4 | 22 | -35 | 4 | -1
COC(=O)c1cc(=O)n(Cc2ccco2)c(=Nc2ccccc2)s1 | x | x | x | x | 1 | x
Cc1cc(N2CCN(CC(C)(C)O)C[C@@H]2C)ccc1N1CCN(Cc2ccccc2)[C@H](C)C1 | x | x | x | x | 0 | x
Cc1cc(C)cc(NC(=O)Cn2nnc(C(=O)NCc3ccc(F)cc3)c2N)c1 | 5 | 0 | 2 | 21 | 1 | -10
O=C(c1ccco1)N1N=C(c2cccs2)CC1c1ccccc1O (stereo not given) | 7 | 1 | -5 | -18 | 5.9* | -5
S=C(NN=C1CCCCC1=NNC(=S)N1CCOCC1)N1CCOCC1 | x | x | x | x | 0 | x
O=C1CN(C(=O)/C=C/c2cc(Br)ccc2F)CCN1 | -1 | 1 | -9 | 0 | 0 | 0
CCOC(=O)c1ccc2c(c1)N(Cc1ccccc1C)C(=O)c1ccccc1S2=O (stereo not given) | 9.5* | -1 | 7 | -32 | -2 | -3
Cc1cccc(C)c1OCc1cc(C(=O)N(Cc2c(C)nn(C)c2C)C2CC2)no1 | 11* | 2 | -11 | -10 | 1 | -2
CCc1cc2c(COC(=O)c3cccc(NS(C)(=O)=O)c3)cc(=O)oc2cc1O | 12* | 10 | -86 | -16 | 2 | -2
Cc1cc(=O)[nH]c(SCC(=O)NCc2ccc3c(c2)OCO3)n1 | 2 | 2 | -14 | -5 | -1 | -10
Cc1c(C(=O)Nc2nc3ccccc3[nH]2)oc2ccccc12 | 11* | 7 | -51 | 6 | 2 | -2
